The list is not random: actives were taken first. Their share in the collection is about 12%.
L major viab: Leishmania major promastigote growth inhibition, primary screen. 200,000 tested, 9% active. AID 1063, 2008. Leishmania major promastigotes, resazurin fluorescence viability. inhibition, % at 10 µM; in the data active = inhibition above about 50%;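 also: promastigotes grown with compound for 44 hours at 28 °C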
ROMK mod: ROMK potassium channel modulators, primary screen, cell-based, thallium flux, MLSMR library. ATP-sensitive inward rectifier potassium channel 1 (Homo sapiens), P48048. Tet-inducible ROMK, thallium flux fluorescence; actives lie on both sides. B-score at 10 µM. 130,000 tested, 2% active. AID 1918, 2009;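 active = signal ratio slope over the read window, or its plate-corrected B-score, at least 3 SD from the plate mean, either direction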;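 also: B-score of the F/F0 ratio slope over 7 to 12 s after thallium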
Ins promoter up: insulin promoter activators in MIN6 cells, imaging, high-content screening, mouse beta cells; MIN6 insulin promoter-GFP reporter; hits give high values; z-score at 5 µM; 190,000 tested, 0.3% active; AID 1625, 2009;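 active = z-score above 3 at 5 µM with at least 500 cells counted in the well; inconclusive = wells under 500 cells, flagged as cytotoxic or low count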
WT yeast gro inh: growth inhibition of WT strain, primary screen, mitochondrial fusion inhibitor project, WT and mutant strains, chemical genetic; mitochondrial fusion phenotypic screen; 190,000 tested, 2.1% active; inhibition, % at 10 µM; in the data active = inhibition above about 58%; tested in S. cerevisiae
KCC2 mod: KCC2 cotransporter modulators, thallium flux, primary screen, cell-based, HEK293 KCC2, FluoZin-2 fluorescence, MLSMR. Solute carrier family 12 member 5 (Homo sapiens), Q9H2X9. KCC2 cells, thallium flux FluoZin-2 fluorescence. B-score of Tl+ flux slope (higher = more flux/activation; lower = inhibition) at 10 µM. 190,000 tested, 2.2% active. AID 1456, 2008;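 active = thallium flux slope and its plate-corrected score both differing from the plate sample mean at a set confidence after two filtering rounds, in either direction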;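 also: slope of fluorescence scaled to starting intensity during 10 to 20 s after thallium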
Target sequence (Q9H2X9 whole entry, looked up): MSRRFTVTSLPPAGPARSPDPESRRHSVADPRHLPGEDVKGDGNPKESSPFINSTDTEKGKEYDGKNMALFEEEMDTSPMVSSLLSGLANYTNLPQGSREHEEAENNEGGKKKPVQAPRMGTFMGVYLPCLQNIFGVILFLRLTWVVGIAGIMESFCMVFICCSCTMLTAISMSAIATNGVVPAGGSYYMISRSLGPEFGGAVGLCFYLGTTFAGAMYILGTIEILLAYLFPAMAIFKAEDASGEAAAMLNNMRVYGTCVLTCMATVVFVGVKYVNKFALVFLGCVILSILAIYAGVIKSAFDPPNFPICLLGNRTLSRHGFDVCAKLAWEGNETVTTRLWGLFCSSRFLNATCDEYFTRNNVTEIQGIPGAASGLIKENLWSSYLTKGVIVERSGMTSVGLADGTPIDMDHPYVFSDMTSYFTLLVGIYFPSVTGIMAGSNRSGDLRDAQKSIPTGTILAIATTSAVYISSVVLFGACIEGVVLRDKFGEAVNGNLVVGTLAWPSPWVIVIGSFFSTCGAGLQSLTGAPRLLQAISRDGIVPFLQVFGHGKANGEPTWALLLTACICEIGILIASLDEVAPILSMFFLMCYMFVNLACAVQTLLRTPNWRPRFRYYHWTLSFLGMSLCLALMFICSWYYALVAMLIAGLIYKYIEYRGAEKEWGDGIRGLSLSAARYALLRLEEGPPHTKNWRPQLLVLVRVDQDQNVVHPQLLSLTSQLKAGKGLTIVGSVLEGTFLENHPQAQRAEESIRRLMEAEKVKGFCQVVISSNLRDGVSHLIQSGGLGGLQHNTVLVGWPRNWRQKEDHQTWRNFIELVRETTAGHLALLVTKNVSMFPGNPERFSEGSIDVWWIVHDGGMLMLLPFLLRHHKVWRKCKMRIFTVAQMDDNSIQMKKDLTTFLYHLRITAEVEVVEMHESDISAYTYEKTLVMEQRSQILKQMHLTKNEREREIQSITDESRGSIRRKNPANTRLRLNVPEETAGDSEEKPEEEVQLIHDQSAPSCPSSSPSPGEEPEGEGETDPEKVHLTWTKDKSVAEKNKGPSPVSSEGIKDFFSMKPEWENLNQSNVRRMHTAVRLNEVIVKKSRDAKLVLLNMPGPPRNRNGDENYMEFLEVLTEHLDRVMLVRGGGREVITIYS
INS promoter inh: inhibitors of insulin promoter-driven GFP, primary screen, imaging, TRM-6 cells (human fetal islet line), eGFP reporter, cell count. reporter expression induced with tamoxifen. inhibition, % at 2 µM. 130,000 tested, 0.9% active. AID 1273, 2008;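 active = inhibition above the mean plus 3 SD, with well images judged a real hit on visual review, cut at about 60% in these data, passing the limit was not always enough; inconclusive = inhibition over the cutoff but images rejected on review; inactive = inhibition not above the cutoff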
KCC2 secondary: KCC2 modulators in sodium-free buffer, confirmation, cell-based, HEK293 KCC2, thallium flux, secondary assay. shares compounds with KCC2 mod. FluoZin2 fluorescence; hits give high values. normalised thallium flux (F/F0 slope) at 10 µM. 3,700 tested, 15% active;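 active = thallium flux slope above the same plate's solvent-only control mean plus 3 SD; inconclusive = the two replicate wells disagree; inactive = no significant difference from solvent-only control wells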
KCC2 bumet counter: thallium flux persisting under bumetanide in KCC2 cells, confirmation, counter-screen for KCC2 modulator project, cell-based, HEK293 KCC2, FluoZin2, secondary assay 3; HEK293-KCC2 + bumetanide/ouabain; hits give high values; AID 1714, 2009; 3,700 tested, 49% active; normalized thallium flux at 10 µM; shares compounds with KCC2 mod;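 active = thallium entry rate above the same plate's blocked-transporter control wells by more than 3 SD; inconclusive = the two repeat wells disagree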;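 also: raw slope of fluorescence over initial fluorescence between 10 and 20 s after thallium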
KCC2 secondary2: KCC2 modulators without ouabain present, confirmation, cell-based, HEK293 KCC2, thallium flux, FluoZin2, secondary assay 2 | normalized thallium flux at 10 µM | thallium flux FluoZin2 fluorescence; actives lie on both sides; F/F0 rise rate, 10–20 s post-thallium | shares compounds with KCC2 mod | 3,700 tested, 23% active;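 active = thallium flux slope more than 3 SD above or below the plate's solvent-only control mean, mostly below; inconclusive = the two repeat wells disagreed; inactive = no significant shift from solvent-only controls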;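 also: raw slope with 0.1% DMSO as baseline and bumetanide as block control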
HEK293 Tl flux: thallium flux modulation in parental HEK cells, confirmation, counter-screen for KCC2 modulator project, cell-based, counterscreen 1; HEK293 parental cells, thallium flux FluoZin2, ouabain; baseline-ratio fluorescence slope, 10–20 s after thallium; 3,700 tested, 46% active; thallium flux rate (normalised fluorescence) at 10 µM; AID 1716, 2009; shares compounds with KCC2 mod;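 active = thallium flux rate significantly above the same plate's solvent-only control wells, beyond their mean plus 3 SD; inconclusive = the two replicate wells gave conflicting results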
KCC2 ouabain: KCC2 inhibitors and activators, ouabain retest, confirmation, HEK-KCC2 cells | shares compounds with KCC2 mod | HEK293-KCC2, thallium flux FluoZin2 fluorescence; bidirectional: low = inhibitor, high = activator | raw Tl+ flux slope (below DMSO = inhibition, above = activation) at 10 µM | 3,700 tested, 48% active;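 active = thallium flux slope beyond 3 SD from same-plate DMSO control mean in most replicates, usually higher, sometimes lower; inconclusive = repeat tests gave conflicting results; inactive = no significant difference from controls in most replicates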;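 also: slope of initial-normalized fluorescence between seconds 10 and 20 after thallium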
HEK293 Tl flux2: native HEK Tl+ uptake effects, second counter-screen – HEK cells, counterscreen 2, counter-screen for KCC2 modulator project, confirmation; HEK293 parental, thallium flux FluoZin-2 fluorescence slope; 3,700 tested, 33% active; shares compounds with KCC2 mod; thallium flux slope at 10 µM;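 active = thallium flux slope above the same plate's solvent-control mean plus 3 SD in both duplicate wells; inconclusive = duplicate wells that disagreed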;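 also: run without ouabain in cells lacking the KCC2 cotransporter; slope of fluorescence scaled to its starting value between 10 and 20 s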
* hit, by the source's call; u = inconclusive; x = not tested or not shown.

SMILES	L major viab	ROMK mod	Ins promoter up	WT yeast gro inh	KCC2 mod	INS promoter inh	KCC2 secondary	KCC2 bumet counter	KCC2 secondary2	HEK293 Tl flux	KCC2 ouabain	HEK293 Tl flux2
NC(=O)c1ccccc1NC(=O)Nc1cccc2ccccc12	-2	-0.24	0.55	-18	-4.1*	-79	u	0.0063	0.029	0.006	0.019	0.0095
CCOP(=O)(c1ccc(N(C)C)cc1)C(O)c1ccc(Cl)cc1 (stereo not given)	-1	x	-0.18	x	-5*	0	0.0081	0.0055	0.035	0.0041	0.02	0.012
Cc1ccc(Sc2cnc(N)nc2C)cc1	0	0.46	0.29	-9	-0.3	x	x	x	x	x	x	x
O=C(Nc1ccc(F)cc1)c1ccccc1	5	1.3	0.77	6	0.52	17	x	x	x	x	x	x
O=C1c2ccsc2SCCN1Cc1ccccc1Cl	11	-0.16	-0.12	-26	-0.98	29	x	x	x	x	x	x
CC(C)CN1C=C2C(=O)C(C)(OC(=O)CCc3ccccc3)C(=O)C=C2C=C1c1ccc(C#N)cc1 (stereo not given)	x	x	0.11	x	3.1*	x	0.01	0.0064	0.036	0.0076	0.023	u
O=C(C(=O)N1CCN(c2ccc(F)cc2)CC1)c1c[nH]c2ccccc12	3	0.36	1.2	8	-3.5*	x	0.0065	0.0048	0.025*	0.0079	u	0.011
N/C(=N\OC(=O)COc1ccc([N+](=O)[O-])cc1)c1cccnc1	-4	0.21	-0.63	10	-1.2	-6	x	x	x	x	x	x
CCCCC(CC)CNC(=O)c1[nH]c(C)c(C(C)=O)c1C (stereo not given)	-3	x	0.4	-9	-2.6	x	x	x	x	x	x	x
COCCN1C(=O)N[C@@H](CCc2ccccc2)C(C(C)=O)=C1C	14	0.46	0.24	-9	6*	-50	0.0066	0.0047	0.025*	0.0074	0.018	0.01
CCOC(=O)N1CCC(N2CCN(S(=O)(=O)c3ccc(OC)cc3)CC2)CC1	-4	-0.49	0.07	7	0.02	x	x	x	x	x	x	x
CCOc1ccccc1N1CCN(C(=O)/C=C/c2cccc([N+](=O)[O-])c2)CC1	6	x	-0.42	10	-3.8*	14	0.0054	0.0048	0.027*	0.0057*	0.017*	u
COC(=O)COc1c(Cl)cc(Cl)c2ccc(C)nc12	-8	-2.2	0.41	4	6.2*	21	0.016	0.011*	0.03	0.011*	0.019	0.014*
COc1cc2c(cc1OC)C1=C(C#N)CN(C3CCCCC3)CN1CC2	33	x	0.31	16	-0.26	x	x	x	x	x	x	x
CCCCC(=O)Nc1nc(C)c(-c2csc(Nc3cc(Cl)ccc3OC)n2)s1	40	x	-1.3	6	-1.2	-33	x	x	x	x	x	x
O=C1c2ccccc2C(Nc2ccccc2)N1c1ccc(Cl)cn1 (stereo not given)	17	x	0.47	0	1.6	x	x	x	x	x	x	x
C=CCn1c(CCNC(=O)c2ccccc2F)nnc1SCC(=O)Nc1nc2ccccc2s1	0	0.45	-0.62	1	x	-3	0.016	0.0043	0.025*	0.0064	0.014	0.0086
Clc1ccc(-c2nnc3sc(Cc4cccs4)nn23)c(Cl)c1	3	-1.4	-0.39	58	x	x	0.0086	0.0073	0.034	0.0068	0.018*	0.011*
COC(=O)[C@@H](NC(=O)O[C@@H]1C(=O)c2cc(Br)ccc2O[C@H]1c1cccc(OC)c1)C(C)C	6	-1.6	0.66	29	9.3*	-24	0.0063	0.013*	0.03	0.015*	u	u
O=C(N/N=C/c1ccc(Br)o1)c1cc([N+](=O)[O-])cc([N+](=O)[O-])c1	94*	0.14	x	-2	12*	28	u	0.024*	0.028	0.0098*	0.026*	u
Cc1ccc(-n2ncc3c(=O)n(CC(=O)NC4CCCCC4)cnc32)cc1	-5	x	-0.63	-4	0.91	13	x	x	x	x	x	x
CCO[C@H]1OC(C(=O)N2CCN(Cc3ccc4c(c3)OCO4)CC2)=C[C@@H](C)[C@@H]1CCCO	3	x	0.54	-3	0.27	x	x	x	x	x	x	x
COc1ccc(CNC(=S)N/N=C(/C)c2ccccc2)cc1	x	0.85	-0.01	x	5.7*	x	0.0071	0.023*	0.034	0.014*	u	0.016*
O=S(=O)(c1cccc(-c2n[nH]c(=S)o2)c1)N1CCOCC1	x	x	-0.36	x	-0.69	x	x	x	x	x	x	x
Cc1ccc(NC(=O)CN(C)C(=O)CCCN2C(=O)c3ccccc3C2=O)cc1	-4	0.0036	0.23	-5	-3.1*	x	0.011	0.0072	0.037	0.0046	0.021	0.012
CCOC(=O)NC(=S)Nc1ccc(C(C)(C)C)cc1Br	x	x	-0.3	x	49*	x	0.0075	0.046*	0.042*	0.046*	0.052*	0.022*
CCn1c(SCc2ccc(C)cc2)nnc1-c1cnccn1	1	x	-0.1	-5	-0.00067	x	x	x	x	x	x	x
C/C(=N/NC(=O)CNS(=O)(=O)c1ccc(C)cc1)c1cccc([N+](=O)[O-])c1	0	0.035	-0.14	8	0.24	10	x	x	x	x	x	x
COc1ccc(N2CCN(C(=O)C(Cc3ccccc3)n3cccc3)CC2)cc1 (stereo not given)	6	x	0.21	18	x	x	x	x	x	x	x	x
Cc1ccc(C(=O)NC(=S)NNS(=O)(=O)c2ccc(C)cc2)cc1	2	1.7	0.03	55	6.2*	10	0.017*	0.023*	0.035	0.0092*	0.024	0.012*
